Our source for the Potency values is PubChem BioAssay (Tox21).

Values joined by “and” are separate entries in the source; they are usually repeats but may differ in a detail not shown here. Identical values can stand only once. Records with an inconclusive call do not appear. Active and inactive are the calls of the source. Unless noted, calls follow the shape of the dose curve; as a rule, active = well fitted curve in the direction sought with a large enough effect in the repeat runs; inconclusive = weak or mixed curves; inactive = no such curve, though single readings can be large; an effect the other way counts as inactive or inconclusive.

Assay [1] is described as follows: qHTS assay to identify small molecule agonists of the RXR signaling pathway - cell viability counter screen (AID 1159529). Also: nearly all actives have a fitted effect of over 50% in size. Also: potency is read from the fitted curve at half-maximal effect. In outline: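 HEK 293T RXRa-bla cells, 2% CS-FBS; 5 h settle; cpd 16 h 37 C, 5% CO2; CellTiter-Glo 30 min RT, luminescence. Tetraoctyl ammonium bromide as positive control.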
Assay [2] in a line: qHTS assay to identify small molecule antagonists of the retinoid acid receptor (RAR) signaling pathway - cell viability counter screen (AID 1159551). Also: nearly all actives have a fitted effect of over 35% in size. The gist of the method: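 In this counter screen, the RARE-luciferase line C3RL4 was exposed for 6 h at 37 C and 5% CO2 to compounds with retinol at 1 uM final. Cellular ATP, read by luminescence, served as the viability measure.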

The nature of assay [3]: qHTS assay to identify small molecule antagonists of the retinoic acid receptor (RAR) signaling pathway (AID 1159552; also: nearly all actives have a fitted effect of over 50% in size; also: potency is read from the fitted curve at half-maximal effect). The gist of the method:
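Cells of the C3RL4 line were seeded, incubated overnight, then dosed with compounds in DMSO followed immediately by retinol (1 uM final). Six hours later luciferase detection reagent went in; signal was measured after 30 min at RT.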

Assay [4] is described as follows: qHTS assay to identify small molecule antagonists of the estrogen related receptor (ERR) signaling pathway from Tox21 library - cell viability counter screen (AID 1224834). Also: nearly all actives have a fitted effect of over 30% in size. In outline: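 Counter screen run in ERR cells (2,000 cells/well): cells pre-incubated 6 h, then treated with compounds for 17.5 h at 37 C. Fluorescence was read 30 min after CellTiter-Fluor addition.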

For assay [5], the target named is Luciferin 4-monooxygenase (Photinus pyralis) (UniProt P08659). Description: qHTS assay to identify small molecule inhibitors of firefly luciferase (AID 1224835). Also: series mostly up to about 120 µM; nearly all actives have a fitted effect of over 25% in size. The gist of the method: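 Biochemical qHTS: compounds run as interplate titrations against purified firefly enzyme, with D-luciferin and ATP each at its KM concentration. Light output recorded by CCD imaging.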
Sequence of Luciferin 4-monooxygenase (Photinus pyralis) (P08659 whole entry, looked up): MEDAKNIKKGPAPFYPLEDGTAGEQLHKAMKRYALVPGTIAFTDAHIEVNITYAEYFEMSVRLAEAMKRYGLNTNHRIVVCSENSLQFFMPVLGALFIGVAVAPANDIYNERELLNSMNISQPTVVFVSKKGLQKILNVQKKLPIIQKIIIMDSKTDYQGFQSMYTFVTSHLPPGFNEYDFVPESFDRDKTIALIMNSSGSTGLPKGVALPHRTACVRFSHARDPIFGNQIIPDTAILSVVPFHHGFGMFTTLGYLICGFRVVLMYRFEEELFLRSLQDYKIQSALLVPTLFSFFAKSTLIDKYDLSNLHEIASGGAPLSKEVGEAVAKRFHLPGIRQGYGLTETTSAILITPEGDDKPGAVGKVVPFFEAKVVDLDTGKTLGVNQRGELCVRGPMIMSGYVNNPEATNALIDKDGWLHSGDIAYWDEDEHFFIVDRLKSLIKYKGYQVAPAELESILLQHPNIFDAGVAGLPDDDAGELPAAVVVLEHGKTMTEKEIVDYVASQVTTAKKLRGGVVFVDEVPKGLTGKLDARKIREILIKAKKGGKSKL
(In qHTS, concentration-response curves come from the screen itself.)

A short description of assay [6]: qHTS assay to identify small molecule agonists of the constitutive androstane receptor (CAR) signaling pathway - cell viability counter screen (AID 1224836). Also: series mostly up to about 92 µM; nearly all actives have a fitted effect of over 45% in size. In outline: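 HepG2-CYP2B6-hCAR, 2500 cells/well, 4 h pre-incubation; cpd 15 conc + PK11195 0.75 uM final; 23 h, 37 C/5% CO2; CellTiter-Fluor, fluorescence.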
Assay [7] in a line: qHTS assay to identify small molecule antagonists of the constitutive androstane receptor (CAR) signaling pathway - cell viability counter screen (AID 1224837). Also: series mostly up to about 92 µM; nearly all actives have a fitted effect of over 45% in size. The gist of the method:
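CITCO at 50 nM final was added alongside compounds (15 concentrations) to double-stable hCAR/CYP2B6-2.2kb HepG2 cells. Following 23 hr at 37 C, cell viability was quantified by CellTiter-Fluor fluorescence intensity.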

Assay [8] deals with Nuclear receptor subfamily 1 group I member 3 (Homo sapiens) (UniProt Q14994). Briefly: qHTS assay to identify small molecule antagonists of the constitutive androstane receptor (CAR) signaling pathway (AID 1224838). Also: nearly all actives have a fitted effect of over 40% in size. In outline: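 Inhibition of CITCO-driven (50 nM final) CYP2B6 reporter expression is measured in HepG2 cells stably carrying hCAR. Fifteen compound concentrations are applied for 24 h at 37 C, followed by luciferase luminescence.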
Sequence of Nuclear receptor subfamily 1 group I member 3 (Homo sapiens) (Q14994 whole entry, looked up): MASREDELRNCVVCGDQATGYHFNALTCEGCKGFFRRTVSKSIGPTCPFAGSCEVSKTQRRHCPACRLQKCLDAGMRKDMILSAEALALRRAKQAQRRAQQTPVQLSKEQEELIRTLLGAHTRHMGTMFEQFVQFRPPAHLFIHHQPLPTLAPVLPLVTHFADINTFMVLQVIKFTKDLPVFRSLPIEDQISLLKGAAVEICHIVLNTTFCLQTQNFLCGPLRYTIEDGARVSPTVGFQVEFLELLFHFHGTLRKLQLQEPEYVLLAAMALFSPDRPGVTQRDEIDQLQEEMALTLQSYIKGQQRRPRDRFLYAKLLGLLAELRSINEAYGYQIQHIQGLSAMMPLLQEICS

Assay [9] has the same target. Description: qHTS assay to identify small molecule agonists of the constitutive androstane receptor (CAR) signaling pathway (AID 1224839). Also: nearly all actives have a fitted effect of over 15% in size. Also: potency is read from the fitted curve at half-maximal effect. In outline: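 HepG2-CYP2B6-hCAR cells, 2500/well, 4 h pre-incubation; compounds 15 conc.; PK11195 0.75 uM final; 24 h, 37 C/5% CO2; ONE-Glo luciferase read.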
A short description of assay [10]: qHTS assay to identify small molecule antagonists of the estrogen related receptor signaling pathway with the pleiotropic PPARgamma coactivator (PGC) from Tox21 10K library - cell viability counter screen (AID 1224840; active = well fitted cell-killing curve with a large enough effect in the repeat runs, not every such curve was filed as active; also: nearly all actives have a fitted effect of over 40% in size). In outline:
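Readout: fluorescence intensity from CellTiter-Fluor after 30 min at 37 C/5% CO2. Preceded by 17.5 h treatment of PGC/ERR cells with DMSO-dissolved compounds, added 6 h post-seeding.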

Assay [11] concerns the target Thyrotropin receptor (Homo sapiens) (UniProt P16473). Briefly: qHTS assay to identify small molecule agonists of the thyroid stimulating hormone receptor (TSHR) signaling pathway (AID 1224843; calls by dose curve; also: nearly all actives have a fitted effect of over 45% in size). The gist of the method: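 Agonist-mode screen: TSHR HEK293 cells received test chemicals for half an hour at room temperature, then HTRF cAMP detection reagents for one hour prior to fluorescence measurement. Each chemical ran as a 15-concentration series, triplicated.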

A short description of assay [12]: qHTS assay to identify small molecule agonists of the retinoic acid receptor (RAR) signaling pathway (AID 1159553). In outline:
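In this cell-based screen, 1,000 C3RL4 cells per well were cultured overnight, dosed with test chemicals in DMSO for 6 hr, and assessed for RARE luciferase luminescence.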

Assay [13] in a line: qHTS assay to identify small molecule agonists of the estrogen related receptor signaling pathway with the pleiotropic PPARgamma coactivator (PGC) from Tox21 10K library (AID 1224842). Also: nearly all actives have a fitted effect of over 15% in size. The gist of the method:
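PGC/ERR reporter cell line, 2,000 cells per well, incubated 6 h at 37 C before 23 nL compound in DMSO was added. After 18 h at 37 C, One-Glo luminescence read following 30 min at room temperature.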

Assay [14] can be described thus: qHTS assay to identify small molecule antagonists of the estrogen related receptor signaling pathway with the pleiotropic PPARgamma coactivator (PGC) from Tox21 10K library (AID 1224841; call rule not given here; also: series mostly up to about 92 µM; actives are mostly falling curves and most rising ones were filed inactive; nearly all actives have a fitted effect of over 50% in size). The gist of the method: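 One-Glo luminescence, measured after half an hour at room temperature, quantified reporter output of PGC/ERR cells. These had been plated at 2,000 per well, incubated 6 h, dosed with compounds in DMSO, then kept 18 h at 37 C.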

Sequence of Thyrotropin receptor (Homo sapiens) (P16473 whole entry, looked up): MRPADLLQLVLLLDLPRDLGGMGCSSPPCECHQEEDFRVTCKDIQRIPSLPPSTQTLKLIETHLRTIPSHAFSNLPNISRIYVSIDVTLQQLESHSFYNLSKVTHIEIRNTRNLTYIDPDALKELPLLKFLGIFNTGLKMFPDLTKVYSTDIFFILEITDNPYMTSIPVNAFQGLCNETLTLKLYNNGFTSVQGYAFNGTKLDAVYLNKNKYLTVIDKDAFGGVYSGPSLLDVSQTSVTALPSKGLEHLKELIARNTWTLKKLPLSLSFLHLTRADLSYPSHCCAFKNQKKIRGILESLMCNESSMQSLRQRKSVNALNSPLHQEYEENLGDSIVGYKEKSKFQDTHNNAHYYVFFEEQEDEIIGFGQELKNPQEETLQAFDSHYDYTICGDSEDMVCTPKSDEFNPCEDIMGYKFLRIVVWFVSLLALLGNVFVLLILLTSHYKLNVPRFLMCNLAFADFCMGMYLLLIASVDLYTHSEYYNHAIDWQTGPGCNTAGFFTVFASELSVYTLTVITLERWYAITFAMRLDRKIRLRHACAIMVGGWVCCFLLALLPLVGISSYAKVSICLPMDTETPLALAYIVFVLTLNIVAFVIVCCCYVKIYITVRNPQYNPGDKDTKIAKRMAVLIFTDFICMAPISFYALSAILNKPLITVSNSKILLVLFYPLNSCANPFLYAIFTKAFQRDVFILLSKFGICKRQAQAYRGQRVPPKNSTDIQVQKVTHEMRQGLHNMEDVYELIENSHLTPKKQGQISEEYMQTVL

In the case of `OCCCl`, the Potency entry in assay [1], in assay [2], in assay [3], in assay [4], in assay [5] and in assay [6] was “inactive” in each case. Besides, the Potency result in assay [7], in [8], in assay [9] and in assay [10] was “inactive” each time.
Take `FC(Cl)(Cl)C(F)(Cl)Cl`: the Potency result in assay [1], in assay [2], in [3], in assay [4], in assay [5] and in assay [6] was “inactive” in each case. Besides, the Potency result in [7], in assay [8], in [10] and in assay [11] was “inactive” in each case.
As to `CCCCC(CC)COC(=O)c1c(Br)c(Br)c(Br)c(Br)c1C(=O)OCC(CC)CCCC` (centres undefined), the Potency result in assay [1], in [2], in [12], in [4], in [5] and in assay [7] was “inactive” throughout. The Potency result in assay [8] and in assay [10] was “inactive” each time.
In the case of `C=CCN1C[C@H](C)N([C@H](c2ccc(C(=O)N(CC)CC)cc2)c2cccc(OC)c2)C[C@H]1C`, the Potency entry in [1], in assay [2], in assay [3], in [4], in assay [5] and in [8] was “inactive” in each case. Also, the Potency result in [10] and in [13] was “inactive” each time.
For `OCCSSCCO`, the Potency result in [1], in [2], in assay [4], in [5], in [6] and in assay [7] was “inactive” each time. The Potency entry in assay [8], in [9] and in assay [10] was “inactive” in each case.
For `CC(C)C1(C)N=C(c2ncccc2C(=O)O)NC1=O` (centres undefined), the Potency result in assay [1], in [2], in [4], in [5], in assay [6] and in assay [7] was “inactive” each time. The Potency result in assay [8] and in assay [10] was “inactive” in each case.
As to `CC[N+]1(CCOC(=O)C(O)(c2ccccc2)c2ccccc2)CCCCC1`, the Potency result in assay [1], in [2], in assay [12], in assay [4], in [5] and in [6] was “inactive” each time. The Potency result in [7], in [8], in assay [9] and in assay [10] was “inactive” throughout.
`CCCSP(=S)(OCC)Oc1ccc(SC)cc1` (centres undefined): the Potency entry in [1], in assay [2], in assay [3], in assay [4], in [5] and in assay [6] was “inactive” each time. Also, the Potency entry in assay [8], in assay [10], in [14] and in assay [13] was “inactive” throughout. Moreover, in [9], the Potency was 21.7 µM (active).
As for `CC(C)c1ccc(OP(=O)(Oc2ccc(C(C)C)cc2)Oc2ccc(C(C)C)cc2)cc1`, the Potency was 19.6 µM (active) and 19.5 µM (active) in [1]; 54.9 µM (active) in [3]; 30.9 µM (active) and 27.3 µM (active) and 48.5 µM (active) in assay [9]. The Potency result in [2], in assay [5], in assay [6], in [7], in assay [8] and in assay [10] was “inactive” in each case.
On to `CCN(C(C)=O)c1cccc(-c2ccnc3c(C#N)cnn23)c1`, for which the Potency result in assay [1], in [2], in assay [3], in assay [4], in [5] and in [6] was “inactive” in each case. The Potency result in [7], in assay [10] and in assay [11] was “inactive” each time.
Take `COP(=O)(OC)OC(Br)C(Cl)(Cl)Br` (centres undefined): the Potency entry in [1], in assay [2], in assay [4], in assay [5], in [6] and in assay [7] was “inactive” each time. Moreover, the Potency result in assay [8] was “inactive”.
Regarding `CCCBr`, the Potency entry in [1], in assay [2], in assay [12], in assay [4], in assay [5] and in assay [6] was “inactive” each time. Further, the Potency entry in assay [10] and in assay [11] was “inactive” in each case.
As for `CCCC[P+](CC)(CCCC)CCCC` (tested in a mixture with another compound), the Potency result in [1], in [2], in assay [4], in assay [5], in assay [6] and in assay [7] was “inactive” each time. Besides, in assay [10], the Potency result was “inactive”.
